Experimental data from PubChem BioAssay (Tox21).
Values joined by “and” are separate entries in the source; they are usually repeats but may differ in a detail not shown here. Equal values may be shown once. Results filed as inconclusive are left out. Where a call stands in place of a potency, no number is given. More than one record can exist for a structure, and the calls need not agree. Active and inactive are the calls of the source. Unless noted, the call rests on the fitted dose curve; in most records, active means well fitted curve in the direction sought with a large enough effect in the repeat runs; inconclusive means weak or mixed curves; inactive means no such curve, though single readings can be large; an effect the other way counts as inactive or inconclusive.

Experiments:
[1] = target: Estrogen receptor beta (Homo sapiens) (UniProt Q92731); test: qHTS assay to identify small molecule agonists of the estrogen receptor beta (ER-beta) signaling pathway (AID 1259377; active means well fitted activation curve with a large enough effect in the signal ratio in the repeat runs, not every such curve was filed as active; the % refers to the signal ratio; further: potency means the concentration at half of the fitted maximal effect)
Sequence of Estrogen receptor beta (Homo sapiens) (Q92731 whole entry, looked up): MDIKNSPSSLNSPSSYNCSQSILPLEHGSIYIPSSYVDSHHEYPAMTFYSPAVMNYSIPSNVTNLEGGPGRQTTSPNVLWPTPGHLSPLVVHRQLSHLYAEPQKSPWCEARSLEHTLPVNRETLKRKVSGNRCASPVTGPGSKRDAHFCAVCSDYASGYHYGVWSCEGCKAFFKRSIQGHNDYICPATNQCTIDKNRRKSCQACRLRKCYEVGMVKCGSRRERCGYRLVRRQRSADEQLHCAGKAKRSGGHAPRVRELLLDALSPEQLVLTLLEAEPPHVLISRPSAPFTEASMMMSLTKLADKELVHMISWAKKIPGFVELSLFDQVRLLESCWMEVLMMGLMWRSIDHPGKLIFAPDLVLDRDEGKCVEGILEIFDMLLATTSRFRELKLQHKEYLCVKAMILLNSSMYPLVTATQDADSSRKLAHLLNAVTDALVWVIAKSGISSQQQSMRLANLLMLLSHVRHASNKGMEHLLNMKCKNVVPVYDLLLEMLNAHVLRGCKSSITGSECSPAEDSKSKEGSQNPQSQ
Outline: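 A UAS-controlled beta-lactamase reporter in ER-beta-UAS-bla HEK293T cells reports receptor activation. Compounds act for 16 hr at 37C in 2% charcoal-stripped serum, and a FRET substrate is read by fluorescence after 2 hours.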

[2] = target: Estrogen receptor beta (Homo sapiens) (UniProt Q92731); test: qHTS assay to identify small molecule antagonists of the estrogen receptor beta (ER-beta) signaling pathway (AID 1259378; active means well fitted inhibition curve with a large enough effect in the signal ratio in the repeat runs, not every such curve was filed as active; the % refers to the signal ratio; further: potency means the concentration at half of the fitted maximal effect)
Outline: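 Antagonist mode: compounds added to beta-lactamase reporter HEK293T ER-beta-UAS cells stimulated with E2 (1nM final), 16 hr at 37C. LiveBLAzer B/G FRET substrate, 2 hours room temperature, fluorescence read-out.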

[3] = qHTS assay to identify small molecule agonists of the androgen receptor (AR) signaling pathway in the presence of an antagonist - cell viability counter screen (AID 1259379); further: nearly all actives have a fitted effect of over 25% in size; further: potency means the concentration at half of the fitted maximal effect
Outline: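 Viability counter screen: CellTiter-Fluor fluorescence, measured in the same wells as the luciferase read-out. MDA-kb2 cells, 3,000/well, with nilutamide at 3.0uM final and compounds at 15 concentrations, 16 hr at 37C, 0% CO2.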

[4] = qHTS assay to identify small molecule agonists of the estrogen receptor beta (ER-beta) signaling pathway - cell viability counter screen (AID 1259380); further: nearly all actives have a fitted effect of over 30% in size; further: potency means the concentration at half of the fitted maximal effect
Outline: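 Luminescence read-out (CellTiter-Glo, 30 min, room temp) taken in the same wells as the beta-lactamase reporter assay; ER-beta-UAS-bla HEK293T cells exposed to DMSO-dissolved compounds for 16 hr at 37C in 2% charcoal-stripped FBS medium.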

[5] = target: Estrogen receptor (Homo sapiens) (UniProt P03372); test: qHTS assay to identify small molecule agonists of the estrogen receptor alpha (ER-alpha) signaling pathway in the presence of an antagonist (AID 1259383; calls by dose curve; further: nearly all actives have a fitted effect of over 15% in size; further: potency means the concentration at half of the fitted maximal effect; on activation: top concentration of the series differs between compounds)
Sequence of Estrogen receptor (Homo sapiens) (P03372 whole entry, looked up): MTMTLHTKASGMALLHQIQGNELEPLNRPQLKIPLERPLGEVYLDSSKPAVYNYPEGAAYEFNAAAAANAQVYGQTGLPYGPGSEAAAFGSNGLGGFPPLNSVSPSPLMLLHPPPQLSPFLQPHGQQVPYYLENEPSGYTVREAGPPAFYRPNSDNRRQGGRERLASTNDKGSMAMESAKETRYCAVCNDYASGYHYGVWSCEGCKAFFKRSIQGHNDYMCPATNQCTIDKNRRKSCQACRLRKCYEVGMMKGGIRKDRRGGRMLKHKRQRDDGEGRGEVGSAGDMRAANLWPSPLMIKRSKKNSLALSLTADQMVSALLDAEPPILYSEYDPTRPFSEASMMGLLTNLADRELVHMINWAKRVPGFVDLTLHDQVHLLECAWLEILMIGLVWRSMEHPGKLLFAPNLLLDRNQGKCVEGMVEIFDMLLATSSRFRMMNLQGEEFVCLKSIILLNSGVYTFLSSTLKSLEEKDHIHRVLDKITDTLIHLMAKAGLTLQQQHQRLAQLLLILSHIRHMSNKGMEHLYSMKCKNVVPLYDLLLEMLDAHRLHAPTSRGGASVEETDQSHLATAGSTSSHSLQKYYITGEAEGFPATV
Outline: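 Luciferase luminescence (ONE-Glo, 30min at room temperature) measured in VM7Luc4E2 cells after 22hr compound exposure at 15 concentrations, with 10.0nM ICI-182,780 final present; cells express endogenous ER-alpha and carry four EREs upstream of luciferase.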

[6] = qHTS assay to identify small molecule agonists or antagonists of the thyroid stimulating hormone receptor (TSHR) signaling pathway - wild type cell line counter screen (AID 1259384; calls by dose curve)
Outline: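 Counter screen in untransfected Hek293: compounds (15-point titration, triplicate) plus phosphodiesterase inhibitor Ro20-1724 added after 18 h plating; 30 min RT. Intracellular cAMP via competitive d2/cryptate immunoassay, 1 h incubation.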

[7] = target: Thyrotropin receptor (Homo sapiens) (UniProt P16473); test: qHTS assay to identify small molecule antagonists of the thyroid stimulating hormone receptor (TSHR) signaling pathway (AID 1259385; calls by dose curve; further: nearly all actives have a fitted effect of over 20% in size)
Sequence of Thyrotropin receptor (Homo sapiens) (P16473 whole entry, looked up): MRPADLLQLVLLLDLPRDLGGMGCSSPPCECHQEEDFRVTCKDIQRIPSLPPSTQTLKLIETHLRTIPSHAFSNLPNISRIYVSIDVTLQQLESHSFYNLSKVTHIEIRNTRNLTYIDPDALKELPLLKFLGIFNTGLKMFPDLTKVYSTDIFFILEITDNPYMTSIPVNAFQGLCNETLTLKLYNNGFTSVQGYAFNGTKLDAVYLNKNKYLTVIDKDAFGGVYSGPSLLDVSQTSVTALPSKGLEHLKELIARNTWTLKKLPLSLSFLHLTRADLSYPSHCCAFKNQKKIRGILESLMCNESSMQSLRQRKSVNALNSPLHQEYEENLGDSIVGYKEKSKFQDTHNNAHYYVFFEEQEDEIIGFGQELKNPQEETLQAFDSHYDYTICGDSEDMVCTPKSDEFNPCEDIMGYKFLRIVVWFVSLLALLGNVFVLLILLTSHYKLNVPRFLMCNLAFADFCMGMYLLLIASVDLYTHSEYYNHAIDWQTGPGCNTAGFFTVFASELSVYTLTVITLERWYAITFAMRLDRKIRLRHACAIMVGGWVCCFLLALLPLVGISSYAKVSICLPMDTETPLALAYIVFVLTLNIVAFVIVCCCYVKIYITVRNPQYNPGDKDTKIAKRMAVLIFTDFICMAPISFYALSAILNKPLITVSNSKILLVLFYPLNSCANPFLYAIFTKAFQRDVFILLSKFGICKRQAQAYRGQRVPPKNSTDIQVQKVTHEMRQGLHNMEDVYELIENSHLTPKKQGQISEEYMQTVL
Outline: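 Antagonist mode: compound-treated TSHR-expressing HEK293 cells were stimulated with 1.5 ng/mL TSH (final) in presence of Ro20-1724 for 30 min at RT. HTRF cAMP detection after 1 h; each compound tested at 15 concentrations, triplicate.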

[8] = qHTS assay to identify small molecule agonists of the estrogen receptor alpha (ER-alpha) signaling pathway in the presence of an antagonist - cell viability counter screen (AID 1259386);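 further: cells exposed to compounds for 22 h at 37 °C before the viability read; nearly all actives have a fitted effect of over 30% in size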; further: potency means the concentration at half of the fitted maximal effect
Outline: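 Read-out: CellTiter-Fluor fluorescence after 1hr reagent incubation, measured in the same wells as the luciferase readout. VM7Luc4E2 cells were exposed to 15 compound concentrations with 10.0nM ICI-182,780 for 22hr at 37C.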

[9] = target: Progesterone receptor (Homo sapiens) (UniProt P06401); test: qHTS assay to identify small molecule antagonists of the progesterone receptor (PR) signaling pathway (AID 1346795; active means well fitted inhibition curve with a large enough effect in the signal ratio in the repeat runs, not every such curve was filed as active; the % refers to the signal ratio; further: potency means the concentration at half of the fitted maximal effect)
Sequence of Progesterone receptor (Homo sapiens) (P06401 whole entry, looked up): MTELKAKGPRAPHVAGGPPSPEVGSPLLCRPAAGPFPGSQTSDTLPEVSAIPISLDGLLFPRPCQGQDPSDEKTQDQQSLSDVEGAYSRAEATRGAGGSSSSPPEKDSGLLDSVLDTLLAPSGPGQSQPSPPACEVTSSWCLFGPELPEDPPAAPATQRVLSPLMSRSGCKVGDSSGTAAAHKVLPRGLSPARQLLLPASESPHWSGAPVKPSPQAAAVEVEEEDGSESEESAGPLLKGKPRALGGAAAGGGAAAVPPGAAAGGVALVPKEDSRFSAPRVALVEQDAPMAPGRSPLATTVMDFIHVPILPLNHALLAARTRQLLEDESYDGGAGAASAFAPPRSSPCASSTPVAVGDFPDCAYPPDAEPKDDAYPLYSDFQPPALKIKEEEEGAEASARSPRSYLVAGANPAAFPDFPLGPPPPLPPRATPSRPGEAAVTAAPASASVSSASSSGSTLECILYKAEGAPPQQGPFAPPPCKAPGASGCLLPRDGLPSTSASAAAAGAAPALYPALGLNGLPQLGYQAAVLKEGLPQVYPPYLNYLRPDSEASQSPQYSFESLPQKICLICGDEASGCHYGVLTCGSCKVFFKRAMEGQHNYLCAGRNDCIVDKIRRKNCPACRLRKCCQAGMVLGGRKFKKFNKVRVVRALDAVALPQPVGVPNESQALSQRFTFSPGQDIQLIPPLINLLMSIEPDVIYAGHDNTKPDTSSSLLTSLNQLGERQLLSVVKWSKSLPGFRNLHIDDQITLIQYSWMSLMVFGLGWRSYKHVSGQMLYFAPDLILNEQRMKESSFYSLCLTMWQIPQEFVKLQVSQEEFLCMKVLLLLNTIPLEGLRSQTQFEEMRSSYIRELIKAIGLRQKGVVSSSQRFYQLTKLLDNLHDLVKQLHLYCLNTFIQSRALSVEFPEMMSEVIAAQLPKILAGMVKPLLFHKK
Outline: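 HEK293T PR-UAS-bla reporter cells in charcoal-stripped serum (2%) received compound after a 6 hr settling period, followed by R5020 agonist at 1 nM final; 16 hr incubation preceded the FRET substrate step and fluorescence measurement.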

[10] = qHTS assay to identify small molecule antagonists of the progesterone receptor (PR) signaling pathway - cell viability counter screen (AID 1346798); further: nearly all actives have a fitted effect of over 50% in size; further: potency means the concentration at half of the fitted maximal effect
Outline: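 Same-well multiplex: after 16 hr at 37C with compound and R5020 stimulation, HEK293T cells carrying a UAS-bla reporter received LiveBLAzer substrate (2 hr RT), then CellTiter-Glo (30 min RT) for luminescent viability.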

[11] = qHTS assay to identify small molecule agonists of the progesterone receptor (PR) signaling pathway - cell viability counter screen (AID 1346799; calls by dose curve; further: nearly all actives have a fitted effect of over 45% in size)
Outline: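 Counter screen for cytotoxicity: compound-treated PR-UAS-bla HEK293T cells (16 hr, 37C, 5% CO2) were assayed with CellTiter-Glo, luminescence measured after 30 min at room temperature.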

[12] = qHTS assay to identify small molecule antagonists of the TGF-beta/Smad signaling pathway - cell viability counter screen (AID 1346824); further: nearly all actives have a fitted effect of over 50% in size; further: potency means the concentration at half of the fitted maximal effect
Outline: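 Cytotoxicity counter-screen run in the same wells as the beta-lactamase Smad reporter read: CellTiter-Glo luminescence after 30 min at room temperature. HEK 293T SBE-bla cells had 5 hr compound exposure at 37 C with TGF-beta1 (0.25 ng/mL stock).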

[13] = qHTS assay to identify small molecule agonists of the TGF-beta/Smad signaling pathway - cell viability counter screen (AID 1346829); further: nearly all actives have a fitted effect of over 45% in size; further: potency means the concentration at half of the fitted maximal effect
Outline: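 Tox21 qHTS format: SBE-bla HEK 293T cells treated with DMSO-dissolved compounds for 5 hr; CellTiter-Glo luminescence after 30 min at room temperature.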

[14] = qHTS assay to identify small molecule agonists of the TGF-beta/Smad signaling pathway (AID 1346859; active means well fitted activation curve with a large enough effect in the signal ratio in the repeat runs, not every such curve was filed as active; the % refers to the signal ratio; further: series mostly up to about 77 µM)
Outline: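 Smad-responsive beta-lactamase reporter cells (HEK 293T) received compounds from DMSO stocks after overnight attachment, were incubated 5 hr, then treated 2 hr with FRET substrate before dual-emission fluorescence measurement (405 nm excitation).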

[15] = target: Thyrotropin-releasing hormone receptor (Homo sapiens) (UniProt P34981); test: qHTS assay to identify small molecule antagonists of the thyrotropin-releasing hormone receptor (TRHR) signaling pathway (AID 1346877; active means well fitted inhibition curve with a large enough effect in the repeat runs, not every such curve was filed as active; further: series mostly up to about 51 µM)
Sequence of Thyrotropin-releasing hormone receptor (Homo sapiens) (P34981 whole entry, looked up): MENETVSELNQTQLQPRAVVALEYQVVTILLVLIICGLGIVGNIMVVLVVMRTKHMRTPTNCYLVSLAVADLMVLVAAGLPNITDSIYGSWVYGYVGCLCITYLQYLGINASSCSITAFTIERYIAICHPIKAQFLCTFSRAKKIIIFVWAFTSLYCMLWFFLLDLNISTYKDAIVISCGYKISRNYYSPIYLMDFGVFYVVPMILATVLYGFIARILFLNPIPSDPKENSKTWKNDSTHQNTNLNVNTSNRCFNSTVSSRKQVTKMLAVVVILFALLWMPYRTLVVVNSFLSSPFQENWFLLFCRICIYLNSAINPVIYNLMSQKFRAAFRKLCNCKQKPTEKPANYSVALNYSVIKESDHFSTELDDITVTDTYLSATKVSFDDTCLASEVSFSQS
Outline: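 HEK293/TRHR cells, 18 h, 37 °C; Ca2+ dye 2 h; cpd 5 min RT; TRH 1 nM final; fluorescence read 3 min, 1 s intervals; 15 concs, triplicate.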

[16] = target: Thyrotropin-releasing hormone receptor (Homo sapiens) (UniProt P34981); test: qHTS assay to identify small molecule agonists of the thyrotropin-releasing hormone receptor (TRHR) signaling pathway (AID 1346891; calls by dose curve;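 further: HEK293 cells expressing TRHR with calcium dye readout; series mostly up to about 58 µM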)
Outline: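 Agonist-mode calcium mobilisation screen: TRHR-transfected HEK293 cells cultured overnight (18 h), dye-loaded for 2 h at 37 °C, exposed to compounds, and monitored by fluorescence for 3 min.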

[17] = Human pregnane X receptor (PXR) small molecule agonists, qHTS cell viability counter screen (AID 1346977); further: nearly all actives have a fitted effect of over 50% in size; further: potency means the concentration at half of the fitted maximal effect
Outline: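 Measures live-cell protease fluorescence (CellTiter-Fluor) in PXR-Luc HepG2 cells treated 24hr with compounds at 37C. Cells had 5hr to attach before pin transfer of DMSO solutions.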

[18] = qHTS assay to identify small molecule antagonists of the estrogen receptor beta (ER-beta) signaling pathway - cell viability counter screen (AID 1259382); further: nearly all actives have a fitted effect of over 55% in size; further: potency means the concentration at half of the fitted maximal effect
Outline: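 Luminescent ATP read-out (CellTiter-Glo, 30 min, RT) taken in the same wells as the bla reporter assay. HEK293T ER-beta-UAS-bla cells in 2% charcoal-stripped FBS were exposed to compounds with 1nM E2 for 16 hr at 37C.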

[19] = target: Progesterone receptor (Homo sapiens) (UniProt P06401); test: qHTS assay to identify small molecule agonists of the progesterone receptor (PR) signaling pathway (AID 1346784; calls by dose curve; further: nearly all actives have a fitted effect of over 30% in size; further: potency means the concentration at half of the fitted maximal effect)
Outline: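 Agonist mode, quantitative HTS format in a HEK 293T line expressing a UAS-controlled beta-lactamase reporter; 16 hr compound exposure at 37C in 2% charcoal-stripped FBS, then LiveBLAzer B/G FRET fluorescence.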

Structure (SMILES)	Potency [1]	Potency [2]	Potency [3]	Potency [4]	Potency [5]	Potency [6]	Potency [7]	Potency [8]	Potency [9]	Potency [10]	Potency [11]	Potency [12]	Potency [13]	Potency [14]	Potency [15]	outcome [16]	Potency [17]	Potency [18]	Potency [19]
CCCCCCCCCc1ccc(O)cc1	inactive	19.5 µM (active)	inactive	13.8 µM (active) and 43.3 µM (active)	inactive	inactive	inactive	inactive	27.6 µM (active) and 61.1 µM (active)	inactive	inactive	inactive	inactive	inactive	inactive	inactive	61.1 µM (active)	–	–
CCCCCCCC[N+](C)(CCCCCCCC)CCCCCCCC	–	17.2 µM (active)	12.2 µM (active) and 2.73 µM (active) and 24.3 µM (active)	12.2 µM (active) and 27.3 µM (active) and 30.6 µM (active)	inactive	inactive	inactive	21.6 µM (active) and 6.87 µM (active) and 30.6 µM (active)	–	30.6 µM (active)	–	15.5 µM (active) and 49 µM (active)	49 µM (active)	–	–	–	30.6 µM (active) and 5.45 µM (active) and 13.7 µM (active)	12.2 µM (active) and 43.3 µM (active) and 24.3 µM (active)	–
Cc1ccc(N=CN(C)C=Nc2ccc(C)cc2C)c(C)c1	inactive	inactive	inactive	54.7 µM (active) and 30.6 µM (active) and inactive	inactive	inactive	inactive	inactive	inactive	–	inactive	inactive	inactive	inactive	inactive	inactive	inactive	–	–
Clc1ccccc1-c1nnc(-c2ccccc2Cl)nn1	inactive	inactive	inactive	inactive	inactive	inactive	inactive	inactive	inactive	inactive	inactive	inactive	inactive	inactive	inactive	inactive	inactive	–	inactive
Nc1ncn[nH]1	inactive	inactive	inactive	inactive	–	inactive	inactive	inactive	inactive	–	inactive	inactive	inactive	inactive	–	–	inactive	–	–
CCCCOC(=O)COC(=O)c1ccccc1C(=O)OCCCC	inactive	inactive	inactive	inactive	inactive	–	–	inactive	inactive	inactive	inactive	inactive	inactive	inactive	–	–	inactive	–	–
CC(C)Nc1ccc(Nc2ccccc2)cc1	inactive	–	60.9 µM (active) and 68.6 µM (active)	19.3 µM (active) and 27.3 µM (active)	inactive	–	–	60.9 µM (active)	30.5 µM (active) and 27.3 µM (active)	–	–	inactive	inactive	inactive	inactive	inactive	20 µM (active) and 27.3 µM (active)	15.3 µM (active) and 27.3 µM (active)	–
CC(C)(O)C(=O)Nc1ccc([N+](=O)[O-])c(C(F)(F)F)c1	inactive	inactive	–	inactive	inactive	inactive	inactive	inactive	–	inactive	–	inactive	inactive	inactive	–	–	–	inactive	inactive
Cn1c(-c2ccccc2)cc(-c2ccccc2)[n+]1C	inactive	inactive	24.3 µM (active) and 19.3 µM (active)	inactive	inactive	inactive	inactive	–	inactive	inactive	inactive	inactive	inactive	inactive	inactive	inactive	inactive	–	inactive
CCOP(=S)(OCC)SCn1c(=O)oc2cc(Cl)ccc21	inactive	–	inactive	inactive	inactive	inactive	–	inactive	–	inactive	inactive	inactive	inactive	inactive	inactive	inactive	inactive	–	–
Clc1cccc(Cl)c1	inactive	inactive	inactive	–	–	inactive	inactive	inactive	inactive	inactive	inactive	inactive	inactive	inactive	inactive	inactive	inactive	inactive	–
Cc1ccc([N+](=O)[O-])cc1	inactive	inactive	inactive	inactive	inactive	inactive	inactive	inactive	inactive	inactive	inactive	inactive	inactive	inactive	inactive	inactive	inactive	–	inactive
O=C1Nc2ccc(Cl)cc2C(c2ccccc2)=NC1O (stereo unspecified)	inactive	inactive	inactive	inactive	–	inactive	inactive	inactive	inactive	–	inactive	inactive	inactive	inactive	–	–	inactive	–	–
CCC/C=N/O	inactive	inactive	inactive	inactive	inactive	–	–	inactive	inactive	–	inactive	inactive	inactive	inactive	inactive	inactive	inactive	–	–
c1ccc2c(c1)Nc1ccccc1S2	inactive	inactive	inactive	inactive	inactive	–	–	inactive	–	inactive	inactive	inactive	inactive	inactive	inactive	inactive	inactive	–	1.54 µM (active) and inactive
CCCCSP(=O)(SCCCC)SCCCC	inactive	inactive	inactive	inactive	–	inactive	–	inactive	23.8 µM (active) and 24.3 µM (active)	–	inactive	inactive	inactive	inactive	inactive	inactive	inactive	inactive	–
COP(=O)(NC(C)=O)SC (stereo unspecified)	inactive	inactive	inactive	inactive	–	–	–	inactive	inactive	–	inactive	inactive	inactive	inactive	inactive	inactive	inactive	inactive	–
C[C@]12CC[C@H]3[C@@H](CCC4=CC(=O)CC[C@@H]43)[C@@H]1CC[C@@H]2O	540 nM (active) and 4.22 µM (active)	–	inactive	inactive	1.21 µM (active) and 6.68 µM (active)	inactive	inactive	inactive	inactive	–	–	inactive	inactive	inactive	inactive	inactive	inactive	inactive	–
